The values below come from the OligoGym collection.
Further: reference of the scale not given here.

The target of the first test is FBXO43. The test can be described thus: pooled miR-30 sensor sort-seq; sequence = guide strand. Conditions: shRNA.
In turn, TAGGCTACAATCATCTTTGGAA displayed a sensor-assay potency score (higher = more potent) of 0.408.
In the case of AACCTTAACATATTCTTCCTGT, the sensor-assay potency score (higher = more potent) was 0.212.
Same read-out and setting: next, TTGCTTTTCATGAACAGCTCAT: -0.219; TTTGACTGCATGAAGTCACTTC: 0.521; TAACAGAAGAGCTTGCTAGAGG: -0.36.
In turn, TTATCTTGAACAACAATTTCAC had a sensor-assay potency score (higher = more potent) of 0.0349.

A further test deals with FBXO8. The description is as above. Particulars: shRNA.
Sequence TCATCCAAGACATCTCTCCTTT had a sensor-assay potency score (higher = more potent) of 0.239.
The same measure, in the same setting: next, TTCCTTTGGCGAATCATCCAGG: -0.484.
Still for that read-out and setting: with TTAGTCTGAAGTAAAAACTGAA the figure was -0.599; with TAGCACAGTACATAGACAGCAT, 0.733; with TTCATCAAGATAGATTCTCAGT, -0.522.
Still for that read-out and setting: next, TTGCTCACTGTAGCCTTCTTGT: -1.19; TTCATCATTCGCAAGGTCCTGC: 0.558.
Turning to TTGCTCGCAGCCATTCTCCTGC, the sensor-assay potency score (higher = more potent) was -0.359.
The same measure, in the same setting: with TAGGACAAGATGGTAAAGCTTA the figure was -0.15; with TTTATCATTCGTTAACAGCTGT, 0.355.
TTGTACAGAAGATAAACTTTGC had a sensor-assay potency score (higher = more potent) of -0.385.

The target of a further test is FBXW9. Described as above. Particulars: shRNA.
Consider TTCGCTCTCAACTGAGAGCGGG, for which the sensor-assay potency score (higher = more potent) was -0.823.
TTCTTCTCTTCCACCACTGGGT displayed a sensor-assay potency score (higher = more potent) of -0.376.
The same measure, in the same setting: next, TTCTCTTCCACCACTGGGTAGG: -0.729.
On the same count and under the same terms, with TCGCTTAGTGCCTAAGGTCTTG the figure was -0.92; with TTCACTGTGCTGTCCCAGGAGC, -1.05; with TCGCTCTCAACTGAGAGCGGGG, -1.29.
Still for that read-out and setting: with TATCTCGCCGAACTGCTGCCCA the figure was -0.658; with TACTATTTCGCTTAGTGCCTAA, -0.65.
In turn, TCGTAGATGGTCACCTTCTTGT showed a sensor-assay potency score (higher = more potent) of -0.618.
On the same count and under the same terms, with TAGATGGTCACCTTCTTGTCAT the figure was -0.453; with TAAGGTCTTGATCAGAACCTGG, -0.161; with TTGACGTTGCGATCTCGGGAGC, -1.12.

For the next test, the target named is FCF1. The description is as above. Particulars: shRNA.
TTCCTTTGTGTGTACATGGTAA had a sensor-assay potency score (higher = more potent) of -0.531.
Same read-out and setting: with TTCAGCCATTACACAATCGGTT the figure was -0.926.
Still for that read-out and setting: next, TTGGGGAACTTCTCTTTCCTTT: -0.569.
Sequence TTAGGTTTTAATCTATCCTTTT displayed a sensor-assay potency score (higher = more potent) of -0.692.
Still for that read-out and setting: with TTCATGGTCGCATACTTCCTTG the figure was -1.25; with TCTGAGACTAAGCATTCGCTTC, -1.06.
On the same count and under the same terms, with TGTGTGTACATGGTAATCGTTC the figure was -0.765; with TTTAGGTTTTAATCTATCCTTT, -0.181; with TTATATTGGAAAAATAAGCAGG, -0.37.
On the same count and under the same terms, next, TTTTAATCTATCCTTTTCTTTA: -1.02; TTATGCTGAGTTACTCTCTGTA: 0.221.
